Reference: PubChem BioAssay AID651871 (Sanford-Burnham Center for Chemical Genomics, 2012)
Values joined by “and” are separate entries in the source; they are usually repeats but may differ in a detail not shown here. Equal entries are not always repeated.

Test system: HL-1
Assay: cardiomyocyte survival under oxidative or metabolic stress – cell-based, panel, H9c2 and HL-1, ATP luminescence, set 2, SAR follow-up (AID 651871);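 further: cells exposed to stressor for 2 h before ATP readout; reference of the scale not given here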
Conditions: H9c2/HL-1 cardiomyocytes, 2-deoxyglucose stress, with 2-deoxyglucose
[1] = run 15, at 79 µM (top of the series)

Row | Structure (SMILES) | activity (protection/inhibition) [1] | activity (protection/inhibition) (run 15, at 19.8 µM (top of the series))
1 | COc1ccc2nc(-c3cc(OC)c(OC)c(OC)c3)cc(C(=O)NCC(=O)Nc3ccc(C(C)=O)cc3)c2c1 | 56% | –
2 | CCOC(=O)c1cccc(NC(=O)CNC(=O)c2cc(-c3cc(OC)c(OC)c(OC)c3)nc3ccccc23)c1 | 87.5% | –
3 | COc1ccc2c(c1OC)C(=O)N1c3ccccc3C(=O)N(Cc3cccc(Cl)c3Cl)C21 (centres undefined) | -12.5% | 69.2% and 28.8%
